Test results published in PubChem BioAssay AID686952 (The Scripps Research Institute Molecular Screening Center, 2013).
The campaign covered roughly 3,200 compounds. About 2,600 (81%) were called active. So high a share suggests a set chosen from earlier hits. Only a sample is shown. Values without a mark were called inactive.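 Rule for the calls: active = activation above the all-compound mean plus 3 SD, ignoring values outside control-based bounds (cut at about 4.8% in these data); inactive = the rest.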

Assay: apparent activators from fluorescence artefacts, no enzyme – biochemical, fluorescence intensity, high throughput, artefact control for kallikrein-7 zymogen activator project (AID 686952);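 note: value is the 4 h activation minus the activation read at time zero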
Conditions: EDANS-DABCYL substrate fluorescence interference, 4 h, at 7 µM, stronger effect = higher value, solvent 0%, active enzyme control 100%

Compound	activation
CCOCCCNC(=O)c1cc2c(=O)n3ccccc3nc2s1	68.6% (active)
CNc1cncc(-c2cccc(C(=O)N3CCOCC3)c2)n1	37.5% (active)
CC(=O)Nc1nc2ncccn2c1-c1ccc(C(F)(F)F)cc1	41.3% (active)
COc1cc2c(cc1OC)C(C(C)C)=NC(C)(C)C2	72.2% (active)
CN1c2ccccc2-c2nc3ccccc3n2C1c1ccco1 (configuration not stated)	11.9% (active)
CCN1CCc2c(C#N)c(NCc3ccccc3)nc(NCCO)c2C1	28.7% (active)
O=C1NC(c2cccc(Cl)c2)Nc2ccccc21 (configuration not stated)	18.9% (active)
C/C(=C\c1ccccc1)C1NC(=O)c2c(sc3c2CCCC3)N1 (configuration not stated)	14.5% (active)
Cc1ccsc1-c1cc(C(=O)O)c2c(ccc3ccccc32)n1	21.4% (active)
CC(=O)Oc1ccc2c(C)c(CC(C)O)c(=O)oc2c1 (configuration not stated)	80% (active)
C[C@@H]1C(c2ccc(F)cc2)=NN(c2ccc(Br)cc2)[C@H]1C(=O)N1CCOC1=O	26.5% (active)
CN(C)CCCn1c(N)c(C#N)c2nc(C#N)c(C#N)nc21	46.2% (active)
COCc1cc(=O)oc2cc(NS(=O)(=O)c3ccc(C)cc3)ccc12	70.4% (active)
CCN(CC)CCCC(C)n1c2nc(=O)[nH]c(=O)c-2nc2cc(Cl)ccc21 (configuration not stated)	69.7% (active)
CCCCCC(=O)Nc1ccc(-c2cn3cccnc3n2)cc1	28.5% (active)
Cc1cc(C)c2c(n1)nn1c(-n3ccnc3)cc(C)nc21	44.4% (active)
CC(C)(C)OC(=O)c1c(N)n(CCCN2CCCC2=O)c2nc3ccccc3nc12	80.7% (active)
O=c1oc2c(CN3CCCCC3)c(O)ccc2c2c1CCCCC2	68.6% (active)
CC1CC(C)CN(S(=O)(=O)c2cccc(C(=O)N3C(=O)c4cccc(N)c4C3=O)c2)C1 (configuration not stated)	228% (active)
Cc1cc(=O)oc2c3c(cc(OCC(=O)N[C@H](C(=O)O)c4ccccc4)c12)OC(C)(C)CC3	49.3% (active)
O=C(OC1CCOC1=O)c1ccc(-c2nc3ccccc3s2)s1 (configuration not stated)	13.6% (active)

Compound	activation
CC1(C)Oc2ccc3ccc(=O)oc3c2/C(=N/O)C1=O	84.6% (active)
CC(C)(C)Nc1c(-c2cccs2)nc2ccccn12	-64.5%
Cc1c(C)c2c(OCC(=O)N[C@@H](C(=O)O)c3ccccc3)cc3c(c2oc1=O)CCC(C)(C)O3	49.4% (active)
Oc1ccc2ccc3cccc[n+]3c2c1	38.2% (active)
Cc1cc2cc3n(c2nn1)N=C(Cl)CC3	37.9% (active)
CCn1c(=N)c(C(=O)NCCCOC)cc2c(=O)n3cccc(C)c3nc21	74.4% (active)
Cc1cc2c(nc1C)CCCN2C	2.55%
CC1(C)CN(c2ccc(-c3ccnc4ncnn34)cc2)C1=O	68.4% (active)
CN(C)CCN1CCN(c2cc(-c3cccc(Cl)c3)nc3ccnn23)CC1	-1.14%
COCC(C)OC(=O)c1c(N)n(CCCN2CCOCC2)c2nc3ccccc3nc12 (configuration not stated)	19% (active)
COC(=O)Cc1cc(=O)oc2c(C)c(O)ccc12	76.7% (active)
COc1ccc2nc(-c3ccccn3)ccc2c1	4.08% (active)
COCCCn1c(-c2cccs2)nc2nc3ccccc3nc21	24.8% (active)
O=c1oc2cc(O)ccc2cc1-c1ccc(F)cc1	80.8% (active)
CC(OC(=O)c1ccccc1NCCO)C(=O)Nc1ccnn1C(C)C (configuration not stated)	29.3% (active)
COc1ccc(-c2cc(C(=O)n3cnc4ccccc43)c3ccccc3n2)cc1	53.3% (active)
CCc1nc(Nc2ccc(NC(C)=O)cc2)c2oc3ccccc3c2n1	218% (active)
CC1(C)CC(=O)c2cc(OCC(=O)NCC3CCCO3)ccc2O1 (configuration not stated)	57.9% (active)
CC(=O)N1CCN(C(=O)c2cc(-c3ccc(C)o3)nc3ccccc23)CC1	66.4% (active)
COc1c(N2CCN(C(=S)Nc3ccccc3F)C(C)C2)c(F)cc2c(=O)c(C(=O)O)cn(C3CC3)c12 (configuration not stated)	-26%
N#Cc1nc(-c2cccc3ccccc23)oc1N	76.5% (active)
